Results filed as inconclusive are left out. The source made the active and inactive calls. Calls follow the shape of the dose curve; as a rule, active = well fitted curve in the direction sought with a large enough effect; inconclusive = small, poorly fitted or top-dose-only effect, or another doubt; inactive = no such curve, though single readings can be large; an effect the other way counts as inactive or inconclusive.
Columns and labels:
[1] = Quantitative High-Throughput drug screen in 47 multiple myeloma cell lines against the NCATS MIPE library collection: NCIH929_DSMZ cell viability assay (AID 1918978); also: nearly all actives have a fitted effect of over 35% in size; also: potency is read from the fitted curve at half-maximal effect
Summary of the method: (§1)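 Cells were exposed to library compounds for 48 hours, after which ATP was measured by CellTiter-Glo. Signal was taken as median relative luminescence units.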

[2] = Quantitative High-Throughput drug screen in 47 multiple myeloma cell lines against the NCATS MIPE library collection: OCIMY1_PLB cell viability assay (AID 1918979);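 also: 100% = DMSO-only wells and 0% = cell-free media-only wells; nearly all actives have a fitted effect of over 35% in size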
Summary of the method: as §1

[3] = Quantitative High-Throughput drug screen in 47 multiple myeloma cell lines against the NCATS MIPE library collection: MM1R_ATCC cell viability assay (AID 1918981); also: nearly all actives have a fitted effect of over 35% in size; also: potency is read from the fitted curve at half-maximal effect
Summary of the method: as §1

[4] = Quantitative High-Throughput drug screen in 47 multiple myeloma cell lines against the NCATS MIPE library collection: L363_DSMZ cell viability assay (AID 1918984); also: nearly all actives have a fitted effect of over 40% in size; also: potency is read from the fitted curve at half-maximal effect
Summary of the method: as §1

[5] = Quantitative High-Throughput drug screen in 47 multiple myeloma cell lines against the NCATS MIPE library collection: OCIMY7_PLB cell viability assay (AID 1918987); conditions: OCI-MY7 myeloma viability, CellTiter-Glo ATP, 48 h; viability (% of DMSO): at 45.8 µM (top of the series); also: nearly all actives have a fitted effect of over 65% in size; also: potency is read from the fitted curve at half-maximal effect
Summary of the method: as §1

[6] = Quantitative High-Throughput drug screen in 47 multiple myeloma cell lines against the NCATS MIPE library collection: OPM1_PLB cell viability assay (AID 1918989); also: nearly all actives have a fitted effect of over 40% in size; also: potency is read from the fitted curve at half-maximal effect
Summary of the method: as §1

[7] = Quantitative High-Throughput drug screen in 47 multiple myeloma cell lines against the NCATS MIPE library collection: SKMM1_PLB cell viability assay (AID 1919863); conditions: SKMM1 myeloma viability, CellTiter-Glo ATP, 48 h; viability: hits give low values; also: nearly all actives have a fitted effect of over 35% in size; also: potency is read from the fitted curve at half-maximal effect
Summary of the method: as §1

[8] = Quantitative High-Throughput drug screen in 47 multiple myeloma cell lines against the NCATS MIPE library collection: U266_ATCC cell viability assay (AID 1919864); also: nearly all actives have a fitted effect of over 35% in size; also: potency is read from the fitted curve at half-maximal effect;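 as to viability (% of DMSO control): 0% = media-only wells without cells and 100% = DMSO-only wells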
Summary of the method: as §1

[9] = Quantitative High-Throughput drug screen in 47 multiple myeloma cell lines against the NCATS MIPE library collection: XG6_PLB cell viability assay (AID 1919865); also: nearly all actives have a fitted effect of over 40% in size; also: potency is read from the fitted curve at half-maximal effect
Summary of the method: as §1

[10] = Quantitative High-Throughput drug screen in 47 multiple myeloma cell lines against the NCATS MIPE library collection: XG1_PLB cell viability assay (AID 1919866); also: nearly all actives have a fitted effect of over 35% in size; also: potency is read from the fitted curve at half-maximal effect
Summary of the method: as §1

[11] = Quantitative High-Throughput drug screen in 47 multiple myeloma cell lines against the NCATS MIPE library collection: PE2_PLB cell viability assay (AID 1919869); also: nearly all actives have a fitted effect of over 35% in size; also: potency is read from the fitted curve at half-maximal effect
Summary of the method: as §1

[12] = Quantitative High-Throughput drug screen in 47 multiple myeloma cell lines against the NCATS MIPE library collection: PCM6_Riken cell viability assay (AID 1919870); also: nearly all actives have a fitted effect of over 30% in size; also: potency is read from the fitted curve at half-maximal effect
Summary of the method: as §1

[13] = Quantitative High-Throughput drug screen in 47 multiple myeloma cell lines against the NCATS MIPE library collection: LP1_DSMZ cell viability assay (AID 1918982); also: nearly all actives have a fitted effect of over 35% in size; also: potency is read from the fitted curve at half-maximal effect
Summary of the method: as §1

[14] = Quantitative High-Throughput drug screen in 47 multiple myeloma cell lines against the NCATS MIPE library collection: OCIMY5_PLB cell viability assay (AID 1918988); also: nearly all actives have a fitted effect of over 65% in size; also: potency is read from the fitted curve at half-maximal effect
Summary of the method: as §1

[15] = Quantitative High-Throughput drug screen in 47 multiple myeloma cell lines against the NCATS MIPE library collection: UTMC2_PLB cell viability assay (AID 1919868); conditions: CellTiter-Glo ATP luminescence, 48 h; viability (% of DMSO control): at 45.8 µM (top of the series); also: nearly all actives have a fitted effect of over 55% in size; also: potency is read from the fitted curve at half-maximal effect;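 as to viability (% of DMSO control): 100% = DMSO-only wells and 0% = media-only wells without cells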
Summary of the method: as §1

[16] = Quantitative High-Throughput drug screen in 47 multiple myeloma cell lines against the NCATS MIPE library collection: KMS28PE_JCRB cell viability assay (AID 1918983); also: nearly all actives have a fitted effect of over 35% in size; also: potency is read from the fitted curve at half-maximal effect
Summary of the method: as §1

[17] = Quantitative High-Throughput drug screen in 47 multiple myeloma cell lines against the NCATS MIPE library collection: RPMI8226_ATCC cell viability assay (AID 1919871); also: nearly all actives have a fitted effect of over 30% in size; also: potency is read from the fitted curve at half-maximal effect
Summary of the method: as §1

[18] = Quantitative High-Throughput drug screen in 47 multiple myeloma cell lines against the NCATS MIPE library collection: VP6_DJ cell viability assay (AID 1919867); also: potency is read from the fitted curve at half-maximal effect; nearly all actives have a fitted effect of over 40% in size
Summary of the method: as §1

[19] = Quantitative High-Throughput drug screen in 47 multiple myeloma cell lines against the NCATS MIPE library collection: KMS34_JCRB cell viability assay (AID 1918985)
Summary of the method: as §1

[20] = Quantitative High-Throughput drug screen in 47 multiple myeloma cell lines against the NCATS MIPE library collection: MM1S_ATCC cell viability assay (AID 1918980); also: nearly all actives have a fitted effect of over 45% in size; also: potency is read from the fitted curve at half-maximal effect
Summary of the method: as §1

Nc1ncnc2c1ncn2[C@@H]1O[C@H](CO)C[C@@H]1O
inactive: Potency [1] | Potency [2] | Potency [3] | Potency [4] | Potency [5] | Potency [6] | Potency [9] | Potency [10] | Potency [11] | Potency [12]
active: Potency [7] 18.7 µM | Potency [8] 26.4 µM

NC[C@@H]1O[C@@H](O[C@H]2[C@@H](O)[C@H](O[C@@H]3[C@@H](O)[C@@H](N)C[C@H](N)[C@H]3O[C@H]3O[C@H](CN)[C@@H](O)[C@@H](O)[C@H]3N)O[C@H]2CO)[C@H](N)[C@@H](O)[C@@H]1O
inactive: Potency [1] | Potency [2] | Potency [3] | Potency [13] | Potency [4] | Potency [14] | Potency [6] | Potency [8] | Potency [9] | Potency [10] | Potency [15] | Potency [11] | Potency [12]

Cc1cnc(C(=O)O)c[n+]1[O-]
inactive: Potency [1] | Potency [2] | Potency [3] | Potency [13] | Potency [4] | Potency [8] | Potency [9] | Potency [10] | Potency [15] | Potency [11] | Potency [12]
active: Potency [16] 23.5 µM

CC(C)(C)NC(=O)Nc1cccc(Nc2ncc(F)c(NC(C)(C)CO)n2)c1
active: Potency [5] 2.35 µM | Potency [14] 3.72 µM | Potency [6] 13.2 µM | Potency [9] 20.9 µM | Potency [10] 3.72 µM | Potency [11] 18.7 µM
inactive: Potency [1] | Potency [2] | Potency [16] | Potency [8] | Potency [17]

CCOC(=O)O[C@]1(C(=O)OCCl)CC[C@@H]2[C@H]3CCC4=CC(=O)C=C[C@]4(C)[C@@H]3[C@@H](O)C[C@@]21C
active: Potency [18] 20.9 µM | Potency [17] 0.118 µM
inactive: Potency [1] | Potency [2] | Potency [3] | Potency [16] | Potency [4] | viability [7] 124% | Potency [9] | Potency [10] | Potency [11] | Potency [12]

C[C@]12CCC3c4ccc(O)cc4CCC3C1CCC2=O (stereo partly specified)
inactive: Potency [1] | Potency [2] | Potency [3] | Potency [8] | Potency [9] | Potency [10] | Potency [11] | Potency [12]
active: Potency [13] 18.7 µM | Potency [16] 11.8 µM | Potency [19] 10.5 µM | Potency [14] 0.0019 µM | Potency [17] 20.9 µM

Nc1ncnc2ccccc12
inactive: Potency [2] | Potency [3] | Potency [6] | Potency [8]
active: Potency [1] 26.4 µM | Potency [5] 14.8 µM | Potency [14] 26.4 µM | Potency [10] 7.43 µM | Potency [12] 20.9 µM

OC[C@H]1O[C@@H](n2cnc3c2NC=NC[C@@H]3O)C[C@H]1O
inactive: Potency [2] | Potency [3] | Potency [4] | viability [7] 110% | Potency [15]
active: Potency [1] 26.4 µM | Potency [5] 23.5 µM | Potency [18] 14.8 µM | Potency [11] 11.8 µM

O=C(NOCC(O)CO)c1cc(Br)c(F)c(F)c1Nc1ccc(I)cc1F (stereo unspecified)
inactive: Potency [2] | Potency [3] | Potency [16] | Potency [4] | Potency [8]
active: Potency [1] 1.05 µM | Potency [5] 0.0166 µM | Potency [9] 2.35 µM

C[N+](C)(C)CC(=O)O
inactive: Potency [1] | Potency [20] | Potency [3] | Potency [16] | Potency [4] | Potency [5] | Potency [8] | Potency [9] | Potency [10] | Potency [11] | Potency [12]

COc1cc(NC(=O)c2ccc(-c3ccc(Cl)cc3)o2)cc(OC)c1
inactive: Potency [3] | Potency [13] | viability [7] 155% | Potency [17]
active: Potency [1] 2.64 µM | Potency [20] 1.05 µM | Potency [5] 3.32 µM | Potency [8] 1.66 µM | Potency [9] 1.66 µM | Potency [10] 3.32 µM | Potency [18] 8.33 µM | Potency [15] 10.5 µM | Potency [11] 5.9 µM | Potency [12] 5.9 µM

CN(C[C@@H]1COCCO1)S(=O)(=O)Nc1ccc2ccc3ncc(-c4cnn(C)c4)cc3c(=O)c2c1
active: Potency [1] 7.43 µM | Potency [20] 16.6 µM | Potency [3] 18.7 µM | Potency [5] 0.469 µM | Potency [14] 3.72 µM | Potency [6] 2.35 µM | Potency [8] 3.32 µM | Potency [10] 2.64 µM | Potency [15] 3.32 µM | Potency [11] 1.48 µM | Potency [12] 1.05 µM

O=C1NC(=O)C(=Cc2ccc3nccnc3c2)S1
active: Potency [1] 3.63 µM | Potency [20] 6.45 µM | Potency [3] 8.12 µM | Potency [16] 10.2 µM | Potency [4] 0.115 µM | Potency [5] 2.29 µM | Potency [6] 6.45 µM | Potency [7] 6.45 µM | Potency [10] 6.45 µM | Potency [18] 4.57 µM | Potency [15] 3.63 µM
